About 83,000 compounds went through this panel and 20% of them were active in at least one assay; those are over-represented in the sample as a whole.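 Percent growth is the endpoint: 0 to 100 indicates growth inhibition (40 means 60% inhibition), 0 means no net growth, and negative values indicate cell death.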 Activity calls are given as the source filed them. The calls were made as follows: active = growth percent below 10; inactive = the rest.
How the values were obtained:
Assay in all cases: NCI-60 one-dose screen, 48 h (100 = growth as untreated, 0 = no growth, -100 = all killed)
Conditions in all cases: 10 µM
T-47D breast = test system: T-47D breast
BT-549 breast = test system: BT-549 breast
MDA-MB-435 melanoma = test system: MDA-MB-435 melanoma
SW-620 colon = test system: SW-620 colon
MCF7 breast = test system: MCF7 breast
HCT-116 colon = test system: HCT-116 colon
HCC-2998 colon = test system: HCC-2998 colon
KM12 colon = test system: KM12 colon

Measured: growth

COc1cccc(C2(C)Nc3ccccc3-c3nc4ccccc4n32)c1 (stereo unspecified)
inactive: T-47D breast 98.5% | BT-549 breast 108% | MDA-MB-435 melanoma 104% | SW-620 colon 108% | MCF7 breast 103% | HCT-116 colon 106% | HCC-2998 colon 106% | KM12 colon 108%

COC(=O)C1(C(=O)OC)C2C(=O)C3C(C21)C3(C(=O)OC(C)(C)C)C(=O)OC(C)(C)C (stereo unspecified)
inactive: T-47D breast 102% | BT-549 breast 101% | MDA-MB-435 melanoma 99.9% | SW-620 colon 106% | MCF7 breast 103% | HCT-116 colon 101% | HCC-2998 colon 112% | KM12 colon 112%

O=C1/C(=C/c2ccc([N+](=O)[O-])s2)Oc2ccc(Cl)cc21
active: T-47D breast -34.9% | BT-549 breast -67.1% | MDA-MB-435 melanoma -60.4% | SW-620 colon -64.4% | MCF7 breast -26.7% | HCT-116 colon -52.7% | HCC-2998 colon -74.8% | KM12 colon -53.3%

Cc1c(C(=O)N[C@H](CO)Cc2ccccc2)[nH]c2ccc(Cl)cc2c1=O
inactive: T-47D breast 89.9% | BT-549 breast 107% | MDA-MB-435 melanoma 89.3% | SW-620 colon 101% | MCF7 breast 92.7% | HCT-116 colon 97.4% | HCC-2998 colon 94.4% | KM12 colon 106%

COc1ccc(-c2cn[nH]c2-c2cc(OC)c(OC)c(OC)c2)cc1
active: BT-549 breast -13.8% | MDA-MB-435 melanoma -19% | MCF7 breast 5.37% | HCT-116 colon 0.33% | HCC-2998 colon 6.62% | KM12 colon 4.39%
inactive: T-47D breast 45.6% | SW-620 colon 20.5%

CCCCC(CC#N)(CCC)CCC
inactive: T-47D breast 100% | BT-549 breast 98.5% | MDA-MB-435 melanoma 99.4% | SW-620 colon 108% | MCF7 breast 98.4% | HCT-116 colon 106% | HCC-2998 colon 96.3% | KM12 colon 107%

COc1ccc(-c2[nH]ncc2/C=C/c2cc(C(F)(F)F)[nH]c(=O)n2)cc1
inactive: T-47D breast 75.9% | BT-549 breast 80.4% | MDA-MB-435 melanoma 97.8% | SW-620 colon 98.4% | MCF7 breast 91.2% | HCT-116 colon 100% | HCC-2998 colon 103% | KM12 colon 103%

CCC(O)c1ccc(Br)cc1NC(=O)c1cccc(Cl)c1 (stereo unspecified)
inactive: T-47D breast 20.8% | BT-549 breast 42.7% | MDA-MB-435 melanoma 16.9% | SW-620 colon 13.8% | MCF7 breast 14.4% | HCT-116 colon 20.7% | HCC-2998 colon 19.1% | KM12 colon 26.3%

COc1ccc(COC(=O)CC(C)C)cc1
inactive: T-47D breast 96.7% | BT-549 breast 100% | MDA-MB-435 melanoma 107% | SW-620 colon 105% | MCF7 breast 99.7% | HCT-116 colon 96.3% | HCC-2998 colon 103% | KM12 colon 98%

CCCCCCOc1ccc(/C=C/C(=O)c2ccc(B(O)O)cc2)cc1
inactive: T-47D breast 73.9% | BT-549 breast 35.2% | MDA-MB-435 melanoma 77.1% | SW-620 colon 96.8% | MCF7 breast 57.5% | HCT-116 colon 55.6% | HCC-2998 colon 95.6% | KM12 colon 85.4%

CC(C)c1[nH]nc2c(NCc3ccc(-c4ccccn4)cc3)nc(SCCN(C)C)nc12
active: T-47D breast -6.72% | BT-549 breast -43.1% | MDA-MB-435 melanoma 0.81% | SW-620 colon 9.8% | MCF7 breast 4.04% | HCT-116 colon 9.24% | HCC-2998 colon -15.7% | KM12 colon 8.47%

COc1ccc(-c2nnc(SCC(=O)c3ccccc3)o2)cc1
inactive: T-47D breast 86.3% | BT-549 breast 74.9% | MDA-MB-435 melanoma 101% | SW-620 colon 102% | MCF7 breast 104% | HCT-116 colon 78.9% | HCC-2998 colon 86.1% | KM12 colon 98.3%

COc1ccc(Nc2nc(NCc3ccccc3)c3ccccc3n2)cc1
inactive: T-47D breast 45.6% | BT-549 breast 82.9% | MDA-MB-435 melanoma 84.2% | SW-620 colon 68.2% | MCF7 breast 67.4% | HCT-116 colon 29.8% | HCC-2998 colon 91.5% | KM12 colon 80.7%

O=C1/C(=C/c2ccc(O)cc2)Cc2ccc(Cl)cc21
inactive: T-47D breast 80.4% | BT-549 breast 59% | MDA-MB-435 melanoma 78% | SW-620 colon 98.7% | MCF7 breast 58.8% | HCT-116 colon 88.4% | HCC-2998 colon 115% | KM12 colon 87.6%

CCc1ccc(-c2nnc(COc3ccc(-c4nc5cc(Cl)c(Cl)cc5[nH]4)cc3OC)o2)cc1
inactive: T-47D breast 43.6% | BT-549 breast 105% | MDA-MB-435 melanoma 65.2% | SW-620 colon 53% | MCF7 breast 15.4% | HCC-2998 colon 82.8% | KM12 colon 44.1%
active: HCT-116 colon 1.36%

O=C(Nc1ccc(Oc2ccc(Nc3nc4ccccc4s3)cc2)cc1)Nc1ccc(Cl)c(Cl)c1
inactive: T-47D breast 13.9% | BT-549 breast 59.5% | MDA-MB-435 melanoma 25.4% | SW-620 colon 33.6% | MCF7 breast 29.3% | HCT-116 colon 16.8% | HCC-2998 colon 29.4% | KM12 colon 20.7%

COc1cccc2c1O/C(=C\c1ccc([N+](=O)[O-])s1)C2=O
inactive: T-47D breast 39.6% | MDA-MB-435 melanoma 48.4% | MCF7 breast 42.8% | HCC-2998 colon 89.7% | KM12 colon 18.3%
active: BT-549 breast -14.3% | SW-620 colon -28.6% | HCT-116 colon -14%

CCN(CC)c1ccc(/C=C/C2=[N+](C)c3ccccc3C2(C)C)c(C)c1
active: T-47D breast -0.932% | BT-549 breast -13.2% | MDA-MB-435 melanoma -13.7% | MCF7 breast 3.87% | HCT-116 colon 5.94% | KM12 colon -34.7%
inactive: SW-620 colon 18.7% | HCC-2998 colon 23.3%

N#C/C(=C\N1C(=O)/C(=C/c2cccc([N+](=O)[O-])c2)SC1=S)c1nc2ccccc2s1
inactive: T-47D breast 54.7% | BT-549 breast 78.3% | MDA-MB-435 melanoma 76.2% | SW-620 colon 105% | MCF7 breast 70.9% | HCT-116 colon 81.6% | HCC-2998 colon 100% | KM12 colon 81.3%

COc1cc(CSc2nc3ccc(C)cc3c(=O)n2Cc2ccccc2)cc(OC)c1OC
active: MDA-MB-435 melanoma -5.84%
inactive: T-47D breast 34.1% | BT-549 breast 34.8% | SW-620 colon 25.8% | MCF7 breast 18% | HCT-116 colon 25.2% | HCC-2998 colon 43% | KM12 colon 25.3%

COc1ccc(S(=O)(=O)Nc2ccc(OCc3nnc(-c4ccc(Cl)cc4)o3)c(F)c2)cc1
inactive: BT-549 breast 55% | MDA-MB-435 melanoma 64% | SW-620 colon 84.5% | MCF7 breast 42.8% | HCT-116 colon 54.6% | HCC-2998 colon 74.2% | KM12 colon 56.3%
active: T-47D breast 9.53%

O=c1ccc2nc(-c3ccccc3)nn(-c3ccccc3)c-2c1
active: T-47D breast -36.5% | SW-620 colon -80.5% | MCF7 breast -66.7% | HCT-116 colon -90.7%
inactive: BT-549 breast 90.2% | MDA-MB-435 melanoma 24.7% | HCC-2998 colon 100% | KM12 colon 63.1%

CNC(=S)Sc1ccc([N+](=O)[O-])cc1[N+](=O)[O-]
inactive: T-47D breast 32.2% | BT-549 breast 20.5% | MDA-MB-435 melanoma 29.5% | SW-620 colon 36.8% | MCF7 breast 31.5% | HCT-116 colon 27.7% | HCC-2998 colon 75.1% | KM12 colon 13.4%

O=C(Nc1cccc(Cl)c1)OCC(COC(=O)Nc1cccc(Cl)c1)(COC(=O)Nc1cccc(Cl)c1)[N+](=O)[O-]
inactive: T-47D breast 14.7% | BT-549 breast 50.8% | MDA-MB-435 melanoma 39.9% | SW-620 colon 45.6% | MCF7 breast 21.1% | HCT-116 colon 16.3% | HCC-2998 colon 36.9% | KM12 colon 23.8%

[O-]c1c[n+](-c2ccc(Cl)cc2)no1
inactive: T-47D breast 83.5% | BT-549 breast 107% | MDA-MB-435 melanoma 100% | SW-620 colon 97.5% | MCF7 breast 84.9% | HCT-116 colon 102% | HCC-2998 colon 101% | KM12 colon 95.8%

COC(=O)[C@]12CC[C@@H](C)[C@H](C)[C@@H]1C1=CC[C@@H]3[C@@]4(C)C/C(=N\O)[C@H](O)[C@@]5(C)COC(=C45)C[C@@]3(C)[C@]1(C)CC2
active: T-47D breast -84.6% | BT-549 breast -79.8% | MDA-MB-435 melanoma -84% | SW-620 colon -64.5% | MCF7 breast -71.1% | HCT-116 colon -84.8% | HCC-2998 colon -89.4% | KM12 colon -80.9%

COC(=O)[C@]12CC[C@@H](C)[C@H](C)[C@@H]1C1=CC[C@@H]3[C@@]4(C)CC(=O)[C@H](O)[C@@]5(C)COC(=C45)C[C@@]3(C)[C@]1(C)CC2
active: T-47D breast -37.3% | BT-549 breast -61.7% | MDA-MB-435 melanoma -27.6% | SW-620 colon -60% | MCF7 breast -45.8% | HCT-116 colon -76.2% | HCC-2998 colon -88.1% | KM12 colon -64.1%
